From PubChem
LYPLA1 inh – LYPLA1 inhibitors, primary screen, counter-screen for PME1 inhibitor project, biochemical, fluorescence polarization, FP-Rh probe ABPP. Acyl-protein thioesterase 1 (Homo sapiens), O75608. recombinant LYPLA1. inhibition, % at 5.9 µM. hit rate 0.16% among 320,000;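 active means inhibition above the mean of all tested compounds plus 3 SD, set per campaign, cut at about 14% in these data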;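 further: inhibitors block serine hydrolase probe labeling of LYPLA1 so polarization falls; 0% = enzyme with DMSO and 100% = wells lacking LYPLA1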
GSTO1 inh – inhibitors of recombinant GSTO1, primary screen, counter-screen for RBBP9 inhibitor project, biochemical, fluorescence polarization | Glutathione S-transferase omega-1 (Homo sapiens), P78417 | activity-based probe fluorescence polarization | hit rate 1.1% among 300,000 | inhibition, % at 5.96 µM | AID 1974, 2009;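 active means inhibition above the campaign mean inhibition plus 3 SD, cut at about 35% in these data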;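 further: 0% = GSTO1-1 with DMSO and 100% = wells lacking GSTO1-1 enzyme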
Target sequence (P78417 whole entry, looked up): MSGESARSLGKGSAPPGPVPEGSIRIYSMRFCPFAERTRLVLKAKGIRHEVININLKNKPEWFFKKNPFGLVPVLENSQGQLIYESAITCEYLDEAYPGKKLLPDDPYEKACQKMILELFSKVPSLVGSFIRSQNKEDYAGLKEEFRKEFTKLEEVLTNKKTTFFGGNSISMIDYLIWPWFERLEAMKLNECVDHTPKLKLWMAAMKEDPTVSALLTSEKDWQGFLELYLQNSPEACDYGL
ZTA DNA inh – ZTA (EBV) inhibition in EBNA-1 counter-screen | P03206 | ZTA-DNA binding, fluorescence polarization | inhibition, % at 11 µM | hit rate 0.15% among 320,000 | AID 2234; in the data active means inhibition above about 33%
EBNA-1 inh – EBNA-1 DNA-binding inhibitors, primary screen, biochemical, fluorescence polarization | inhibition, % at 14.8 µM | hit rate 0.34% among 300,000; in the data active means inhibition above about 28%
LYPLA2 counter – LYPLA2 inhibitors, primary screen, counter-screen for PME1 inhibitor project, biochemical, fluorescence polarization, FP-Rh probe ABPP; Acyl-protein thioesterase 2 (Homo sapiens), O95372; recombinant LYPLA2; inhibition, % at 5.9 µM; hit rate 0.38% among 320,000;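 active means inhibition above the screen-wide mean plus 3 SD, limit set per campaign, cut at about 26% in these data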;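 further: 0% = LYPLA2 with DMSO and 100% = wells lacking LYPLA2 enzyme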
Target sequence (O95372 whole entry, looked up): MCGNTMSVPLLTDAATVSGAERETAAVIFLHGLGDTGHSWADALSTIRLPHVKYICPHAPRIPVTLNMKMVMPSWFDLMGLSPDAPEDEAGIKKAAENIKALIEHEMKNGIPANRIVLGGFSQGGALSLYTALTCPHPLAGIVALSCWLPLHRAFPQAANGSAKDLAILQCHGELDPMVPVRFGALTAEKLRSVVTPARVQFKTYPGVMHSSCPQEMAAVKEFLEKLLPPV
PAD4 FP inh – human PAD4 inhibitors, primary screen, biochemical, fluorescence polarization, 1536-well format; recombinant PAD4, RCA probe fluorescence polarization; inhibition, % at 6.36 µM; hit rate 0.41% among 330,000; AID 485272, 2010;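 active means percent inhibition above a cutoff equal to the mean of all tested compounds plus 3 SD, cut at about 15% in these data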;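 further: 0% = PAD4 with RCA probe and DMSO and 100% = probe without PAD4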
Active calls of the source: *. Hits are enriched below; roughly 1.7% of the tested compounds scored in any of these assays.

Results for O=C1CCCC2=C1C(c1ccc(O)c(O)c1)Nc1ccc3ncccc3c12 (stereo not drawn) ?
LYPLA1 inh: -8; GSTO1 inh: 78*; ZTA DNA inh: 5; EBNA-1 inh: 1; LYPLA2 counter: -8; PAD4 FP inh: 1

What do the screens show for `O=C(CNS(=O)(=O)c1cccc(Cl)c1)Nc1ccc(-c2nc3ccccc3s2)cc1`?
LYPLA1 inh: -20; GSTO1 inh: -14; ZTA DNA inh: 14; EBNA-1 inh: 55*; LYPLA2 counter: -41; PAD4 FP inh: -1

Results for Cc1ccc(CC(=S)N2CCOCC2)cc1 ?
LYPLA1 inh: -3; GSTO1 inh: 37*; ZTA DNA inh: -7; EBNA-1 inh: 8; LYPLA2 counter: -2; PAD4 FP inh: -5

What do the screens show for `O=C1/C(=C/c2ccncc2)SC(=S)N1Nc1ccccc1`?
LYPLA1 inh: 0; GSTO1 inh: 36*; ZTA DNA inh: 17; EBNA-1 inh: -2; LYPLA2 counter: 0; PAD4 FP inh: -7

What do the screens show for `COc1ccc(OCC(O)CNS(=O)(=O)c2ccc(NC(C)=O)cc2)cc1` (stereo not drawn)?
LYPLA1 inh: 0; GSTO1 inh: 0; ZTA DNA inh: -1; EBNA-1 inh: -3; LYPLA2 counter: 2; PAD4 FP inh: -2

What do the screens show for `Cc1ccccc1NC(=O)CSc1ccc(-c2ccco2)nn1`?
LYPLA1 inh: 2; GSTO1 inh: 17; ZTA DNA inh: -31; EBNA-1 inh: -5; LYPLA2 counter: 2; PAD4 FP inh: 0

How did O=C(Nc1nncs1)c1cc(S(=O)(=O)N2CCOCC2)ccc1Cl do in these assays?
LYPLA1 inh: -1; GSTO1 inh: -1; ZTA DNA inh: -14; EBNA-1 inh: -12; LYPLA2 counter: 3; PAD4 FP inh: -3

What do the screens show for `Cc1ccc(C(=O)N/N=C/c2ccc(-c3ccccc3[N+](=O)[O-])o2)cn1`?
LYPLA1 inh: 1; GSTO1 inh: 37*; ZTA DNA inh: 3; EBNA-1 inh: -2; LYPLA2 counter: 0; PAD4 FP inh: -6

What do the screens show for `COc1cc(C2Nc3cccc4cccc(c34)N2)ccc1OC(C)=O`?
LYPLA1 inh: -8; GSTO1 inh: 53*; ZTA DNA inh: -5; EBNA-1 inh: -7; LYPLA2 counter: -1; PAD4 FP inh: -5

What do the screens show for `CCOC(=O)c1c(C)[nH]c(C(=O)Nc2cc(OCC)c(N3CCOCC3)cc2OCC)c1C`?
LYPLA1 inh: 1; ZTA DNA inh: -10; LYPLA2 counter: -1; PAD4 FP inh: -4

Results for Cc1nnc(NC(=O)CSc2ccc(-c3ccco3)nn2)s1 ?
LYPLA1 inh: 3; GSTO1 inh: 54*; ZTA DNA inh: -7; EBNA-1 inh: -9; LYPLA2 counter: 3; PAD4 FP inh: -2

How did CCn1c(SCC(=O)NNC(=S)Nc2ccc(C)cc2)nnc1-c1ccc(Cl)cc1 do in these assays?
LYPLA1 inh: -1; GSTO1 inh: 35*; ZTA DNA inh: -6; EBNA-1 inh: 5; LYPLA2 counter: 2; PAD4 FP inh: -7

Results for CC(C)(C)c1ccc(C(=O)OCC(=O)N2CCC(c3ccccc3)=N2)cc1 ?
LYPLA1 inh: -5; ZTA DNA inh: 7; LYPLA2 counter: -11; PAD4 FP inh: -1

How did Cc1ccc(NC2=NCC(=O)N2C2CCCC2)cc1 do in these assays?
LYPLA1 inh: 0; GSTO1 inh: 1; ZTA DNA inh: -3; EBNA-1 inh: -6; LYPLA2 counter: 6; PAD4 FP inh: -4

What do the screens show for `N#Cc1c(N(CCO)CCO)nc(N)c2c(N)nc3c(c12)CC(=O)N3CC1CCCO1` (stereo not drawn)?
LYPLA1 inh: 7; GSTO1 inh: 32; ZTA DNA inh: -18; EBNA-1 inh: -11; LYPLA2 counter: 4; PAD4 FP inh: 1

Results for CN(c1ccccc1)S(=O)(=O)c1cccc(C(=O)NCCc2ccc(O)c(O)c2)c1 ?
LYPLA1 inh: -1; GSTO1 inh: 39*; ZTA DNA inh: -8; EBNA-1 inh: -4; LYPLA2 counter: 7; PAD4 FP inh: -1

What do the screens show for `O=C(O)/C(=C\c1ccc(Cl)c([N+](=O)[O-])c1)c1ccc(S(=O)(=O)N2CCCCC2)s1`?
LYPLA1 inh: 2; GSTO1 inh: 62*; ZTA DNA inh: 6; EBNA-1 inh: -1; LYPLA2 counter: 6; PAD4 FP inh: -1

How did COCCCNC(=O)c1ccc2c3c(onc13)-c1ccccc1C2=O do in these assays?
LYPLA1 inh: -4; GSTO1 inh: 44*; ZTA DNA inh: 0; EBNA-1 inh: -2; LYPLA2 counter: -8; PAD4 FP inh: -16

Results for Cn1c(=O)c2[nH]c(N=Nc3ccc(N)cc3N)nc2n(C)c1=O ?
LYPLA1 inh: -4; GSTO1 inh: 26; ZTA DNA inh: -4; EBNA-1 inh: -9; LYPLA2 counter: -6; PAD4 FP inh: -2

Results for CSCC[C@H](NC(=O)[C@@H]1CSC2c3ccccc3C(=O)N21)C(=O)NCc1ccco1 (stereo partly drawn) ?
LYPLA1 inh: -1; GSTO1 inh: 3; ZTA DNA inh: -18; EBNA-1 inh: -6; LYPLA2 counter: 5; PAD4 FP inh: 1

How did CC(=O)N1c2ccc(S(=O)(=O)N3CCCC(C(=O)Nc4ccc(F)cc4)C3)cc2CC1C (stereo not drawn) do in these assays?
LYPLA1 inh: -4; GSTO1 inh: 9; ZTA DNA inh: -3; EBNA-1 inh: 2; LYPLA2 counter: -1; PAD4 FP inh: 0

Results for N#Cc1cccc(NC(=O)CSc2ccc3c4c(cccc24)C(=O)c2ccccc2-3)c1 ?
LYPLA1 inh: -1; GSTO1 inh: 36*; ZTA DNA inh: -5; EBNA-1 inh: -4; LYPLA2 counter: 1; PAD4 FP inh: 7

Results for Cc1cc(C)cc(C(=O)NC(CC(N)=O)c2ccc(NC3CCCC3)c([N+](=O)[O-])c2)c1 (stereo not drawn) ?
LYPLA1 inh: 0; GSTO1 inh: 0; ZTA DNA inh: 4; EBNA-1 inh: -3; LYPLA2 counter: -2; PAD4 FP inh: 3

How did CC1(OC(=O)c2ccc(Cl)nc2)C(=O)C=C2C=C(c3ccc(C#N)cc3)OC=C2C1=O (stereo not drawn) do in these assays?
LYPLA1 inh: 0; GSTO1 inh: 36*; ZTA DNA inh: 5; EBNA-1 inh: 2; LYPLA2 counter: -2; PAD4 FP inh: 1

Results for COC(=O)CCCC1=CC2=CC(=O)C(C)(OC(=O)c3cccs3)C(=O)C2=CO1 (stereo not drawn) ?
LYPLA1 inh: 8; GSTO1 inh: 39*; ZTA DNA inh: -1; EBNA-1 inh: 5; LYPLA2 counter: 4; PAD4 FP inh: 7

How did O=C1/C(=C/c2ccc(C(=O)O)cc2)CCC/C1=C\c1ccc(C(=O)O)cc1 do in these assays?
LYPLA1 inh: 4; GSTO1 inh: -3; ZTA DNA inh: 61*; EBNA-1 inh: 3; LYPLA2 counter: -4; PAD4 FP inh: 3

What do the screens show for `COc1cc2[nH]c(C(=O)Nc3ccc(F)cc3)cc2c(OC)c1OC`?
LYPLA1 inh: -5; GSTO1 inh: -3; ZTA DNA inh: -16; EBNA-1 inh: -18; LYPLA2 counter: -7; PAD4 FP inh: -5

Results for COC(=O)CCCC1=CC2=CC(=O)C(C)(OC(=O)c3cnc4ccccc4n3)C(=O)C2=CO1 (stereo not drawn) ?
LYPLA1 inh: 20*; GSTO1 inh: 38*; ZTA DNA inh: -7; EBNA-1 inh: 15; LYPLA2 counter: 24; PAD4 FP inh: 32*
